Screening results: PubChem BioAssay, Broad Institute
CASP6 VEID inh: inhibitors of human caspase-6. purified caspase-6, Z-VEID-R110 cleavage fluorescence. hit rate 0.53% among 350,000. inhibition, % at 12.5 µM;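 active = mean inhibition across replicates at least about 35%, with every replicate also reaching that limit, limit read from the data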;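 also: 0% = median of neutral control wells and 100% = no fluorescence left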
Target sequence (P55212 24-179 limits assumed): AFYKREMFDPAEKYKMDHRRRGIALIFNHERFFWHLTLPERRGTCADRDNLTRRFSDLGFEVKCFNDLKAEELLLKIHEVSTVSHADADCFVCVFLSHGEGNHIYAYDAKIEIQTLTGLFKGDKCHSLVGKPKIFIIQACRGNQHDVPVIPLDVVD
Target sequence (P55212 194-293 limits assumed): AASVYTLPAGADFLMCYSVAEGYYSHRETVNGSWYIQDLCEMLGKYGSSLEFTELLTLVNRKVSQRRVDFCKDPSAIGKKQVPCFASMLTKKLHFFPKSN
NSD2 inh: blocks human histone methyltransferase NSD2; NSD2 peptide methylation, AlphaScreen, 120 min; hit rate 0.54% among 310,000; inhibition, % at 12.5 µM; AID 743445; in the data active = inhibition above about 50%
SIRT5 inh: blocks human SIRT5 desuccinylation of peptide; hit rate 1.1% among 330,000; Purified SirT5, succinyl-peptide AMC, trypsin-coupled fluorescence; inhibition, % at 15 µM; in the data active = inhibition above about 15%
Target sequence (Q9NXA8 whole entry, looked up): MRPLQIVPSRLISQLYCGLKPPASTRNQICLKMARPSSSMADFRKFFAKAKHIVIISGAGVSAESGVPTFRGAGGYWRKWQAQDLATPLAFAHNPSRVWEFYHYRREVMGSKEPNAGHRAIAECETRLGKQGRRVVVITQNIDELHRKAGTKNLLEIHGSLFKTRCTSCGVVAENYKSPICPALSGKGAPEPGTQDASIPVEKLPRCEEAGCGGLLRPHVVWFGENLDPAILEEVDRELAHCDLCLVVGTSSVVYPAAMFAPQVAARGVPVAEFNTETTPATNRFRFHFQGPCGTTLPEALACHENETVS
ARNT-TACC3 inh: disrupts binding between human ARNT and TACC3; Q9Y6A5; AlphaScreen His-ARNT PAS-B/GST-TACC3 binding, luminescence; TACC3 fragment carries E629A point mutation; inhibition, % at 9.99 µM; hit rate 0.66% among 390,000; AID 623870;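 active = mean inhibition of replicates at least 50% and at least half of replicates each reaching 50%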;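 also: 0% = complete ARNT plus TACC3 wells and 100% = ARNT alone without TACC3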
PfHsp90 yeast 2: inhibits growth of yeast expressing Plasmodium falciparum Hsp90 | S. cerevisiae expressing PfHsp90, BacTiter-Glo ATP, 48 h; yeast lacking PDR1 and PDR3 efflux regulators | inhibition, % at 9.4 µM | hit rate 0.32% among 310,000;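 active = every replicate shows inhibition above about 80%, whatever the replicate mean, limit read from the data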;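 also: 0% = DMSO neutral controls and 100% = 20 µM radicicol positive controls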
* = called active by the depositor; · = not tested or not shown; ! = repeats disagree. Compounds with a hit are over-represented: about 2.1% of the library has one in this group of screens.

SMILES | CASP6 VEID inh | NSD2 inh | SIRT5 inh | ARNT-TACC3 inh | PfHsp90 yeast 2
C[C@H]1CN([C@@H](C)CO)C(=O)c2cc(C#Cc3ccccn3)cnc2O[C@H]1CN(C)Cc1ccncc1 | -5.5 | · | 3.4 | 1.1 | ·
COCC(=O)N(C)C[C@H]1Oc2cc(C#CCC3CCCC3)ccc2S(=O)(=O)N([C@@H](C)CO)C[C@@H]1C | · | · | 3.7 | 2.5 | ·
C[C@H]1CN([C@@H](C)CO)S(=O)(=O)c2ccc(C#CC3CC3)cc2O[C@H]1CN(C)C(=O)c1ccccn1 | -0.6 | · | 29.6* | -1.4 | ·
COCCN(C[C@@H]1[C@@H](c2ccccc2)[C@H](CO)N1C(C)=O)C(=O)c1cccnc1 | -4.6 | · | 16.2* | 6.6 | ·
CC1CN(C(=O)Nc2ccc(Br)cc2Cl)CC(C)O1 (centres undefined) | 2.1 | -0.1 | 66.5* | -1.6 | -10.7
CCN(CC)CCSc1nc(O)c(Cc2ccccc2)c(=O)n1-c1ccccc1 | 0.5 | 12.1 | · | 11.4 | -29.0
COc1ccc2c3c(n(C)c2c1)[C@@H](CO)N(S(C)(=O)=O)CC31CN(C(=O)C2CCC2)C1 | -0.9 | · | -1.2 | · | ·
CCOC(=O)[C@]12CCCC=C1N(CCC1=CCCCC1)C(=O)[C@H](CC(=O)NCCc1ccccc1OC)C2 | -0.6 | · | 1.0 | · | ·
Cc1noc(C)c1S(=O)(=O)N(C)C[C@H]1OCCCC[C@@H](C)Oc2ccc(NC(=O)C3CCCCC3)cc2C(=O)N([C@H](C)CO)C[C@H]1C | 1.3 | · | 4.1 | 0.4 | ·
Oc1ccc(-c2c(-c3ccsc3)sc3ccccc23)cc1 | -0.9 | · | · | 3.4 | 107.0*
O=C1NN(c2ccccc2)C(=O)/C1=C/c1ccc(-c2ccc(Cl)c(C(=O)O)c2)o1 | 54.6* | 23.5 | 13.8 | 2.2 | 14.5
Cc1cc(NC(=O)CSc2nnc(-c3ccc(O)cc3)o2)no1 | -1.8 | -10.7 | -5.1 | 46.8* | 6.9
O=C(OC1CCOC1=O)c1ccc(Cl)c(S(=O)(=O)N2CCOCC2)c1 (centres undefined) | 40.4* | 1.6 | -9.3 | -0.1 | 1.1
COCC(=O)N1C[C@H]2[C@@H](c3ccccc31)[C@H](CO)N2C(=O)Nc1ccccc1Cl | 0.3 | · | 0.1 | 1.9 | ·
O=C(Nc1ccc(Cl)c(Cl)c1)N[C@@H]1CC[C@@H](CCn2cc(C3CC3)nn2)O[C@H]1CO | 0.5 | · | 0.0 | -2.7 | ·
COc1ccc(NC(=S)NCCc2ccccc2)c(C)c1 | 36.4* | 0.3 | 0.8 | 3.8 | -4.3
C[C@@H]1CN([C@H](C)CO)C(=O)c2cc(NS(=O)(=O)c3ccc(F)cc3)ccc2O[C@@H](C)CCCCO[C@H]1CN(C)S(=O)(=O)c1ccccc1 | -6.1 | · | · | · | ·
Cc1ccc(Nc2nc(N)c([N+](=O)[O-])c(N3CCCC(C)C3)n2)cc1C (centres undefined) | · | 2.5 | · | 2.9 | 132.1*
Cc1ccc(S(=O)(=O)Nc2ccc3c(c2)C(=O)N([C@H](C)CO)C[C@@H](C)[C@@H](CN(C)CC2CCCCC2)OCCCC[C@H](C)O3)cc1 | 0.8 | · | 17.5* | -1.4 | ·
C[C@H]1CN([C@@H](C)CO)C(=O)Cc2cc(N(C)C)ccc2O[C@@H]1CN(C)CC1CC1 | -0.7 | · | -4.9 | -7.7 | ·
C[C@@H]1CCCCO[C@@H](CN(C)Cc2ccc3c(c2)OCO3)[C@H](C)CN([C@@H](C)CO)C(=O)c2cc(NC(=O)Nc3cccc4ccccc34)ccc2O1 | · | · | · | 8.0 | ·
O=C(O)c1cccc(-n2cccc2/C=C/[N+](=O)[O-])c1 | 65.2* | · | 15.3* | 2.4 | 2.7
CN1CCN(C(=O)c2ccc3nc(-c4ccc(F)cc4)c(-c4ccc(F)cc4)nc3c2)CC1 | · | 4.1 | · | · | ·
CN(C)c1ccc(/C=C(\NC(=O)c2ccccc2)C(=O)NCCCn2ccnc2)cc1 | -75.9 | 6.4 | 5.6 | 53.8* | 22.0
COc1ccc(S(=O)(=O)Nc2ccc3c(c2)C(=O)N([C@@H](C)CO)C[C@H](C)[C@H](CN(C)C(=O)Cc2ccccc2)OCCCC[C@@H](C)O3)cc1 | 0.2 | · | 7.0 | -28.3 | ·
SMILES | CASP6 VEID inh | NSD2 inh | SIRT5 inh | ARNT-TACC3 inh | PfHsp90 yeast 2
COc1cccc(S(=O)(=O)N(C)C[C@@H]2Oc3ncc(C#Cc4ccc(F)cc4)cc3C(=O)N([C@H](C)CO)C[C@@H]2C)c1 | -0.3 | · | 4.8 | 5.5 | ·
CCOC(=O)N1CCN(C(=O)/C(=C/c2cccs2)NC(=O)c2cccs2)CC1 | 1.1 | -1.6 | 17.4* | · | 24.6
CCOc1ccc(C(=O)Cc2ccccc2)cc1 | -0.9 | -1.8 | -3.3 | -8.9 | 9.2
C[C@H](CO)N1C[C@H](C)[C@@H](CN(C)CC2CCCCC2)OCc2cn(nn2)CCCC1=O | 2.5 | · | -2.8 | 0.5 | ·
O=C1/C(=C\c2ccco2)SC(=S)N1C1CCS(=O)(=O)C1 (centres undefined) | 48.6* | 0.7 | 3.7 | · | ·
CC1=NOC(=O)/C1=C/c1ccc(-c2ccc(Cl)cc2)o1 | · | 11.9 | · | -7.5 | 105.1*
CNC(=O)C[C@H]1CC[C@@H]2[C@@H](COc3ccc(NC(=O)c4ccccc4Cl)cc3C(=O)N2C)O1 | 1.3 | · | 5.0 | -6.7 | ·
C[C@@H]1CN([C@@H](C)CO)C(=O)c2cccc(NC(=O)Nc3ccc4c(c3)OCO4)c2O[C@H]1CN(C)Cc1ccc(Cl)c(Cl)c1 | 0.6 | · | 6.4 | 16.6 | ·
O=C(O)CCC(=O)OCCc1cc2ccccc2c(=O)o1 | -1.1 | · | -4.0 | -11.0 | 0.7
CCOc1ccc(N2C(=O)C3ON(c4ccccc4)C(c4ccco4)C3C2=O)cc1 (centres undefined) | 2.2 | -13.7 | -0.6 | -2.0 | 23.7
Oc1c(N=Nc2ccccn2)ccc2ccccc12 | · | 42.2 | · | 63.8* | ·
COC(Cc1n[nH]c(=S)n1-c1ccc(Cl)cc1)OC | · | · | · | 50.9* | 10.8
c1ccc(-c2nc(-c3cccs3)[nH]c2-c2ccccc2)cc1 | -3.7 | 0.6 | 15.4* | -2.7 | 7.5
CC(C)NC(=O)Nc1cccc2c1O[C@@H](CN(C)Cc1ccc3c(c1)OCO3)[C@@H](C)CN([C@@H](C)CO)C2=O | 5.6 | · | 12.4 | · | ·
COc1ccc(S(=O)(=O)N(C)C[C@@H]2Oc3cc(C#CC4CCCC4)ccc3S(=O)(=O)N([C@@H](C)CO)C[C@H]2C)cc1 | -2.5 | · | 15.6* | 15.2 | ·
COCC(=O)Nc1ccc2c(c1)C(=O)N(C)C[C@H](OC)[C@H](C)CN(C(=O)NC(C)C)[C@@H](C)CO2 | · | · | -2.1 | -3.1 | ·
CCC(CO)Oc1cc(NC(=O)c2ccc(F)cc2)c2ncn(C(C)C)c2c1 (centres undefined) | -1.2 | · | · | -8.1 | -14.2
